Reference: PubChem BioAssay AID686978 (National Center for Advancing Translational Sciences (NCATS), 2013)
The campaign covered roughly 420,000 compounds. About 64,000 (15%) were called active. About 27% were inconclusive and are not listed. Not all results are given here. A number with no mark means an inactive call. The call rests on the fitted dose curve; in most records, active means well fitted inhibition curve with a large enough effect; inconclusive means small, poorly fitted or top-dose-only effect; inactive means flat fitted curve, though single readings scatter.

Assay: qHTS for Inhibitors of human tyrosyl-DNA phosphodiesterase 1 (TDP1): qHTS in cells in absence of CPT; further: nearly all actives have a fitted effect of over 55% in size
Details: DT40 Tdp1-/- hTDP1 cells, no CPT, ATP luminescence, 48 h; activity change, negative = growth inhibition: at 46.2 µM (top of the series)
In short: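 Chicken DT40 Tdp1-/- cells complemented with human TDP1, screened without camptothecin (DMSO vehicle only), 400 cells/well. Compounds pin-transferred, cells incubated at 37 °C for at least 48 hr. Growth read as ATP-dependent luminescence (CellTiter-Glo, 30 min at RT).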
On the % scale 0 is the no-effect control and ±100 the full control effect; potency means the concentration at half of the fitted maximal effect.

Row | SMILES | activity change, negative = growth inhibition | Potency
1 | CSc1ncc(Sc2ccccc2)c(C(=O)O)n1 | 2.57% | 
2 | COc1cc(Nc2nc(-c3ccc(OC)c(OC)c3)nc3ccccc23)cc(OC)c1 |  | 2.06 µM (active)
3 | Cc1nc2c(c(C)nn2-c2ccccc2)c(C)c1C | -4.15% | 
4 | CCc1noc(C)c1C(=O)NNC(=O)c1ccc(F)cc1 | 1.49% | 
5 | C/C(=C(\C#N)C(=O)NCCCN1CCOCC1)N(C)C | -3.07% | 
6 | CCOC(=O)c1ccc(NC(=O)c2csc3c2CCCCC3)cc1 |  | 14.6 µM (active)
7 | Cc1ccc(C)c(S(=O)(=O)N(C)c2ccc(OC(=O)C3CCN(C(=O)c4ccc(F)cc4)CC3)cc2)c1 | -22.1% | 
8 | COc1ccc(C(=O)N2CCC3(CCCN(C(c4ccccc4)c4ccccc4)C3)CC2)cc1 | -2.93% | 
9 | COc1ccccc1CN(C)c1nnnn1-c1ccccc1 | -3.34% | 
10 | CCN(CC)C(=O)Cn1cc(S(=O)(=O)CC(=O)NCc2ccc3c(c2)OCO3)c2ccccc21 | -2.15% | 
11 | Cc1ccc(N2CC(C(=O)Nc3ccc(N(C)C)cc3)CC2=O)cc1Cl (stereo unspecified) | -9.28% | 
12 | Cc1nc2cc(NC(=O)NCc3ccccc3)ccc2o1 | -13.9% | 
13 | CCc1ccc(NC2Nc3cc(C)nn3S2)cc1 (stereo unspecified) | -0.765% | 
14 | Cc1cc(F)ccc1S(=O)(=O)Nc1ccc(C(=O)N(C)Cc2ccco2)cc1 | -6.11% | 
15 | CCNC(=S)N1CCC(c2nc3cc(C)c(C)cc3[nH]2)CC1 | -14.5% | 
16 | O=C(NCC(=O)N(CC1CCCO1)C(C(=O)NC1CCCCC1)c1ccccc1)c1ccco1 (stereo unspecified) | -2.93% | 
17 | CCOc1ccc(N(CC(=O)OC)S(=O)(=O)c2c(C)noc2C)cc1 | -37.2% | 
18 | CNC(=S)N1CCN(c2ccccn2)CC1 | 0.242% | 
19 | O=C(NCCCN1CCOCC1)c1ccc([N+](=O)[O-])cc1[N+](=O)[O-] | -13.5% | 

Row | SMILES | activity change, negative = growth inhibition | Potency
20 | Cc1c(CCO)sc[n+]1CC(=O)c1ccc2ccccc2c1 |  | 15.8 µM (active)
21 | Cc1cn([C@H]2C[C@H](O)[C@@H](/C=C/C(=O)NCCCc3ccccc3)O2)c(=O)[nH]c1=O | -6.38% | 
22 | COC(=O)c1ccc(/C=C2/C(=O)Oc3ccccc32)cc1 | -21.5% | 
23 | CCC(=O)/C(=C(/O)c1ccccc1)c1nc2ccccc2[nH]1 | -0.407% | 
24 | O=C(O)CCCCOn1ccnc1 | -5.4% | 
25 | C[C@@H](NC(=O)[C@@H]1Cc2ccccc2CN1)C(=O)NC1CCCC1 | 4.68% | 
26 | COC(=O)c1sc(-c2ccc(C(C)(C)C)cc2)cc1NC(=O)/C=C/C(=O)O |  | 4.61 µM (active)
27 | O=C(COc1ccc(Cl)cc1)NCCC1=CCCCC1 | -14.8% | 
28 | Fc1ccc(Nc2nc(SCc3ccccc3Cl)nc3ccccc23)cc1 |  | 16.4 µM (active)
29 | Cc1cc(NC(=O)Nc2c[nH]c(=O)[nH]c2=O)ccc1Br | 6.32% | 
30 | C[C@H](NC(=O)C1CC(=O)N(c2ccc3c(c2)OCO3)C1)C(=O)NCc1ccco1 (stereo partly specified) | 5.08% | 
31 | O=C1c2ccccc2-c2ncnc3c(N4CCOCC4)cc(N4CCOCC4)c1c23 |  | 10.3 µM (active)
32 | Cc1ccc(S(=O)(=O)N2C3C=CC(C3)C2C(=O)O)cc1 (stereo unspecified) | -0.745% | 
33 | COc1ccccc1C(=O)c1ccccc1C(=O)c1ccccc1 |  | 18.4 µM (active)
34 | C[C@H](CO)N1C[C@H](C)[C@@H](CN(C)S(=O)(=O)c2ccc(F)cc2)OCc2cnnn2CCCC1=O | -20.3% | 
35 | Cc1ccc(NC(=S)NCCc2ccc(Cl)cc2)c(C)c1 |  | 18.4 µM (active)
36 | C/C(=N\NC(=O)CCn1nc(C)cc1C)C(C)(C)C | -4.5% | 
37 | CN(C)Cc1c(O)ccc2c(=O)c(-c3ccccc3Cl)coc12 | -2.51% | 
38 | N#Cc1c(C(F)(F)F)cc(-c2ccccc2)nc1SCC(=O)N1CCOCC1 | 17% | 

Row | SMILES | activity change, negative = growth inhibition | Potency
39 | O=C(c1ccc(Cl)cc1)c1cnc(Nc2ccccc2)s1 | -8.04% | 
40 | CCc1cccc(NC(=O)COC(=O)C2CCN(c3ccc(C(F)(F)F)cn3)CC2)c1 |  | 8.2 µM (active)
41 | O=C(Cn1[nH]c(=O)c2ccccc2c1=O)Nc1cccc(-c2nnc3n2CCCCC3)c1 | -11.3% | 
42 | NCCCNCCCCN(CCCN)/[N+]([O-])=N/O |  | 13.3 µM (active)
43 | CCOc1ccc(CCNC(=O)c2c(C)oc3ncn(C)c(=O)c23)cc1 | 3.22% | 
44 | COc1ccc(-c2nc(CN3CCC(C(=O)NCc4ccccc4)CC3)c(C)o2)cc1OC | -0.259% | 
45 | CC(=O)NC1C(Oc2ccc(C=O)cc2)OC(COC(C)=O)C(OC(C)=O)C1OC(C)=O (stereo unspecified) | 10.4% | 
46 | COc1ccc(NC(=O)C(CC(C)C)NS(=O)(=O)c2ccc3c(c2)CCN3C(C)=O)cc1OC (stereo unspecified) | -10.4% | 
47 | CC(C)c1cc(C(=O)N/N=C/C(Br)=C/c2ccccc2)n[nH]1 |  | 2.59 µM (active)
48 | N#Cc1ccsc1NC(=O)CN1CCN(S(=O)(=O)c2cc(Cl)ccc2Cl)CC1 |  | 20.6 µM (active)
49 | COc1cccc(CNc2nc(NCc3cccs3)nc3ccsc23)c1 |  | 10.3 µM (active)
50 | O=C(CSc1ccc(-c2ccc(F)cc2)nn1)Nc1ccc2c(c1)OCCO2 | -27.9% | 
51 | Nc1nc(SCC(=O)NN(c2ccccc2)c2ccccc2)n[nH]1 | -12.2% | 
52 | CCCC(=O)C1CCN(Cc2ccccc2)CC1 | -5.82% | 
53 | CCOCCCNC(=O)c1ccc(CS(=O)(=O)c2cccc(C(F)(F)F)c2)o1 | 6.63% | 
54 | Cc1cc(C)cc(NC(=O)CCN2C(=O)c3ccccc3C2=O)c1 | -11.8% | 
55 | Nc1cc(N)nc(SCc2ccc(Cl)cc2)n1 | 2.64% | 
56 | Cc1nc(N)nc(Cl)c1CCC1OCCO1 | -6.83% | 
